Screening results deposited in PubChem BioAssay by several laboratories.
EWS-Fli inh: EWS/Fli transcriptional activity inhibition; A673 NR0B1-luciferase reporter, viability-normalised; inhibition, % at 12.6 µM; 350,000 tested, 0.67% active; AID 651661;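 active = mean inhibition of at least 50% after viability correction, with every replicate also passing that limit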;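 also: firefly luciferase signal divided by Alamar Blue viability fluorescence both relative to DMSO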
PAX8 inh HTS: PAX8 transcriptional activity inhibition; 360,000 tested, 1.2% active; AID 652154; RMG-I TPO-luciferase reporter, SteadyGlo, 24 h; inhibition, % at 12.6 µM;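 active = mean replicate inhibition at least 60% with every replicate also reaching 60%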;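 also: luciferase light reporting Pax8 driven TPO promoter activity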
CFTR F508del cor: CFTR F508del correction in bronchial cells; CFBE cells, YFP halide quenching; stimulated with forskolin plus potentiator P3; % fluorescence drop versus neutral controls; activity (quench increase), % at 7.58 µM; 350,000 tested, 0.36% active;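 active = mean added fluorescence quench of at least 8% versus neutral control, with both replicates also reaching 8%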;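 also: cells transiently co-express mutant CFTR-F508del with the halide-sensitive YFP; corrector assay measuring rescue of mutant channel to the surface after 24 h compound exposure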
FXN GAA850 act: increases GAA850 frataxin promoter reporter activity | HEK293 lucGAA850 FXN promoter luciferase reporter, 24 h; percent of 10 µM SAHA response | activation, % at 6 µM | 360,000 tested, 0.56% active | AID 540364;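 active = activation above the average of all compounds screened plus 3 SD, cutoff fixed separately per campaign, cut at about 7.5% in these data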
Env fusion inh: HIV envelope-mediated fusion inhibition; HeLa-JRFL Env/CEM21 cell fusion, luciferase; inhibition, % at 12.3 µM; AID 651610; 360,000 tested, 1.1% active;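 active = mean replicate inhibition score of at least 50 and every replicate individually at or above 50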
GAA30 counter: counter-screen for GAA850 frataxin promoter activators: GAA30 promoter activation | shares compounds with FXN GAA850 act | HEK293 lucGAA30 FXN promoter luciferase, 24 h; DMSO = 0%, 5 µM ipriflavone = 100% | activation, % at 6 µM | 1,900 tested, 66% active | AID 588350;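 active = mean activation above the mean of solvent-only control wells plus 3 SD, cut at about 22% in these data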;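 also: counterscreen of GAA850 promoter hits where activity marks nonselective or luminescence artifacts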
GAA850 confirm: confirmation of GAA850 frataxin (FXN) promoter activators; shares compounds with FXN GAA850 act; HEK293 lucGAA850 FXN promoter luciferase reporter, 24 h; 100% = activation by SAHA; activation, % at 6 µM; 1,900 tested, 86% active; AID 588351;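 active = mean activation above a set limit taken from the primary screen, cut at about 8% in these data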
Large screens that a line does not name were inactive (follow-up assays come after a bar, where shown). Rows were chosen to be rich in hits. Some 2.5% of all compounds tested hit in one or more screens of this group.

O=C(C[C@H]1C[C@H]2c3cc(NC(=O)c4cccnc4)ccc3O[C@H]2[C@H](CO)O1)NCc1ccccc1	none (no result: FXN GAA850 act)
O=C(Cn1nc(-c2ccc(N3CCOCC3)c([N+](=O)[O-])c2)c2ccccc2c1=O)N1CCCCC1	FXN GAA850 act 8.3 (no result: EWS-Fli inh, CFTR F508del cor) | GAA30 counter 38 | GAA850 confirm 14
O=C(/C=N\O)NCCCNCc1ccccc1	FXN GAA850 act 21 (no result: EWS-Fli inh, PAX8 inh HTS, CFTR F508del cor) | GAA30 counter 26 | GAA850 confirm 9.0
COc1ccc(S(=O)(=O)Nc2ccccc2OC)cc1C	FXN GAA850 act 8.9 (no result: EWS-Fli inh, PAX8 inh HTS, CFTR F508del cor) | GAA30 counter inactive | GAA850 confirm inactive
CN=C1S/C(=C\c2ccc(O)c(OC)c2)C(=O)N1C	FXN GAA850 act 9.9 | GAA30 counter 113 | GAA850 confirm 35
CC(C)C(=O)Nc1ccc2c(c1)C(=O)N(C)[C@@H]1CC[C@@H](CC(=O)NCCc3ccccc3)O[C@@H]1CO2	none (no result: FXN GAA850 act)
CN(C)CCNc1ccc2nnn3c4ccc(O)cc4c(=O)c1c23	none
O=C(C[C@H]1CC[C@@H]2[C@H](COC[C@@H](O)CN2S(=O)(=O)c2cccc(Cl)c2)O1)Nc1ccccc1	none (no result: FXN GAA850 act, Env fusion inh)
O=C(C[C@H]1CC[C@H](NC(=O)c2cccc(F)c2)[C@@H](CO)O1)NCc1ccc(Oc2ccccc2)cc1	none (no result: FXN GAA850 act)
CCOC(=O)C1=C(C)NC2=C(C(=O)CCC2)C1c1cn(Cc2ccc(Cl)cc2Cl)nc1-c1ccccc1 (centres undefined)	FXN GAA850 act 13, Env fusion inh 121 (no result: EWS-Fli inh, CFTR F508del cor) | GAA30 counter 22 | GAA850 confirm 7.8
O=C(NCCc1ccccc1)c1cc(-c2ccco2)on1	FXN GAA850 act 13.3 (no result: PAX8 inh HTS, Env fusion inh) | GAA30 counter 153.1 | GAA850 confirm 54.3
CCc1ccccc1Nc1nc(N)nc(CSCC(=O)Nc2ccc(C)c(C)c2)n1	FXN GAA850 act 11.9, Env fusion inh 71.3 | GAA30 counter 30.4 | GAA850 confirm 15.5
CO[C@@H]1CN(C)C(=O)c2cc(NC(=O)NC3CCCCC3)ccc2OC[C@@H](C)NC[C@H]1C	none (no result: FXN GAA850 act, Env fusion inh)
O=C(c1ccc(-c2cccc(Cl)c2Cl)o1)N1CCOCC1	FXN GAA850 act 8.8 | GAA30 counter 108.0 | GAA850 confirm 39.1
Nc1n[nH]c(N)c1N=Nc1ccc(Cl)cc1	FXN GAA850 act 8.7 (no result: CFTR F508del cor) | GAA30 counter 71 | GAA850 confirm 15
CC(C)(C)n1nnnc1C(c1cccnc1)N(Cc1ccccc1)Cc1ccco1 (centres undefined)	FXN GAA850 act 7.9 (no result: EWS-Fli inh, PAX8 inh HTS, CFTR F508del cor, Env fusion inh) | GAA30 counter inactive | GAA850 confirm 9.0
CCC(=O)N(C)C[C@H]1Oc2cc(C#Cc3ccccn3)ccc2S(=O)(=O)N([C@H](C)CO)C[C@H]1C	none (no result: PAX8 inh HTS, FXN GAA850 act)
CN(C)C(=O)c1cccc(-c2ccc3c(c2)[C@@H]2[C@@H](CCN2C(=O)C2CCOCC2)[C@H](CO)N3)c1	none (no result: FXN GAA850 act, Env fusion inh)
CC(C)c1ccc(NC(=O)c2cccc(Br)c2)cc1	FXN GAA850 act 8.2 | GAA30 counter 110 | GAA850 confirm 49
O=C(NC[C@H]1N[C@H](CO)[C@@H]1c1ccc(C2=CCCC2)cc1)C1CC1	none (no result: PAX8 inh HTS, FXN GAA850 act, Env fusion inh)
O=C(Oc1c(CN2CCOCC2)cc(Cl)c2cccnc12)c1ccccc1F	FXN GAA850 act 7.7 | GAA30 counter inactive | GAA850 confirm 14.0
c1ccc(C2=NN(c3ccccc3)CC2)cc1	FXN GAA850 act 7.7 | GAA30 counter 108 | GAA850 confirm 30
C[C@@H]1CCCCO[C@@H](CN(C)Cc2ccc3c(c2)OCO3)[C@@H](C)CN([C@H](C)CO)C(=O)c2cc(NS(=O)(=O)c3ccc(Cl)cc3)ccc2O1	none (no result: FXN GAA850 act)
Cc1nnc(Cl)c2nn(-c3ccccc3F)c(C)c12	FXN GAA850 act 13 (no result: CFTR F508del cor) | GAA30 counter inactive | GAA850 confirm inactive
CN(C)c1nc(N)nc(CSc2nc3cc(Cl)ccc3o2)n1	FXN GAA850 act 8.3 (no result: EWS-Fli inh, PAX8 inh HTS, CFTR F508del cor) | GAA30 counter 48.3 | GAA850 confirm 27.2
COc1ccc(-c2cn3cccc(C)c3n2)cc1Br	FXN GAA850 act 8.4 (no result: EWS-Fli inh, CFTR F508del cor) | GAA30 counter 120 | GAA850 confirm 37
COCC(=O)Nc1ccc2c(c1)C(=O)N(C)C[C@H](OC)[C@H](C)CN(Cc1cc(F)ccc1F)[C@@H](C)CO2	none (no result: FXN GAA850 act)
CCCS(=O)(=O)Nc1ccc(N2CCCCC2)c(S(=O)(=O)Nc2ccccc2OC)c1	FXN GAA850 act 7.8 (no result: Env fusion inh) | GAA30 counter inactive | GAA850 confirm 9.1
C[C@H]1CN([C@@H](C)CO)C(=O)Cc2cc(NC(=O)Nc3ccc(C(F)(F)F)cc3)ccc2O[C@H]1CN(C)Cc1ccc(Cl)c(Cl)c1	none (no result: FXN GAA850 act)
O=C1/C(=C/c2ccc(O)c(O)c2)Oc2cc(O)ccc21	none (no result: PAX8 inh HTS, Env fusion inh)
C[C@@H]1CN([C@@H](C)CO)C(=O)c2ccccc2-c2ccccc2CO[C@H]1CN(C)S(=O)(=O)c1ccccc1F	none (no result: FXN GAA850 act)
COc1cc(OC)c(OC)cc1/C=N/Nc1ncnc2c1[nH]c1ccccc12	FXN GAA850 act 7.9 (no result: CFTR F508del cor) | GAA30 counter inactive | GAA850 confirm 18.2
O=C(C[C@H]1CC[C@@H](NC(=O)c2ccncc2)[C@H](CO)O1)NCC1CC1	none (no result: PAX8 inh HTS, FXN GAA850 act)
C[C@H]1CN([C@@H](C)CO)C(=O)c2cccc(NC(=O)C3CCOCC3)c2O[C@@H]1CN(C)Cc1ccc2c(c1)OCO2	none (no result: FXN GAA850 act)
O=C(Nc1ccc(Br)cc1Cl)c1ccc2c(=O)n3c(nc2c1)CCC3	FXN GAA850 act 7.9 | GAA30 counter 87.5 | GAA850 confirm 23.4
O=Nc1c(-c2ccccc2)n(O)[n+]([O-])c1-c1ccccc1	FXN GAA850 act 8.9 | GAA30 counter 75.2 | GAA850 confirm 36.1
C[C@H](CO)N1C[C@H](C)[C@@H](CN(C)Cc2ccc(C(=O)Nc3ccccc3N)cc2)Oc2ccc(N(C)C)cc2CC1=O	none (no result: FXN GAA850 act)
O=C(C[C@H]1CC[C@H](NC(=O)Nc2ccc(C(F)(F)F)cc2)[C@@H](CO)O1)NCCN1CCCC1	none (no result: FXN GAA850 act)
CC(C)NC(=O)N(C)C[C@H]1OCCCC[C@H](C)Oc2ccc(N(C)C)cc2C(=O)N([C@H](C)CO)C[C@@H]1C	none (no result: EWS-Fli inh, FXN GAA850 act)
COc1ccc(C2=NN(c3ccc(C(=O)O)cc3)C(c3ccc(OC)c(OC)c3)C2)cc1 (centres undefined)	FXN GAA850 act 11.4 | GAA30 counter 31.4 | GAA850 confirm 18.9
CC(C)CC#Cc1ccc2c(c1)O[C@H](CN(C)C(=O)c1cnccn1)[C@H](C)CN([C@@H](C)CO)S2(=O)=O	none (no result: FXN GAA850 act, Env fusion inh)
CC(C)Nc1oc(-c2cccc3ccccc23)nc1C#N	FXN GAA850 act 8.6 (no result: EWS-Fli inh, PAX8 inh HTS, CFTR F508del cor) | GAA30 counter 97 | GAA850 confirm 36
CCC(=O)N1C[C@H](O)COC[C@@H]2O[C@H](CC(=O)NCc3cc(F)cc(F)c3)CC[C@H]21	none (no result: FXN GAA850 act)
COc1ccc(-c2nnc(Nc3nc4c(OC)cccc4s3)o2)c(OC)c1	FXN GAA850 act 9.0 (no result: EWS-Fli inh, PAX8 inh HTS, CFTR F508del cor) | GAA30 counter inactive | GAA850 confirm 23.4
CCc1nc2ccc(C(=O)NCCN3CCNC3=O)cn2c1N(CC)Cc1cccc(Br)c1	FXN GAA850 act 15, Env fusion inh 72 | GAA30 counter inactive | GAA850 confirm inactive
O=[N+]([O-])c1ccc(Sc2cccc3cccnc23)c([N+](=O)[O-])c1	FXN GAA850 act 22 (no result: PAX8 inh HTS, Env fusion inh) | GAA30 counter inactive | GAA850 confirm inactive
